Paper PMC7862700, “An all-to-all approach to the identification of sequence-specific readers for epigenetic DNA modifications on cytosine”

Tests used:
Assay in all cases: DAPPL (digital affinity profiling via proximity ligation, sequencing); 10 mM Tris-HCl pH 7.5, 50 mM NaCl, 1 mM DTT, 4% glycerol, room temperature, 30 min; GST-TFs on glutathione beads, 16-mer random dsDNA library, 0.1% formaldehyde crosslink after washing; high values mean tight binding
FEV = target: T1, FEV (Homo sapiens, UniProt Q99581 1-238); conditions: protein: recombinant; tags: N-terminal GST; dsDNA, one strand shown
T1 sequence: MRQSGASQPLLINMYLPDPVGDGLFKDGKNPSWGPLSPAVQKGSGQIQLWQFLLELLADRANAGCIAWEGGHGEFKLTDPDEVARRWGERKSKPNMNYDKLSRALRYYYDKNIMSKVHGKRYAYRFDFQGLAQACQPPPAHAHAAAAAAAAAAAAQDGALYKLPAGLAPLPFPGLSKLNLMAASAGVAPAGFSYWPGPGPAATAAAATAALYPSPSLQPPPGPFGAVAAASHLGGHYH
Summary of the method: (§1)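 Binding signal is defined as a hexamer's read frequency for one factor over its frequency for the tag-only sample. To obtain reads, GST-fused human transcription factors were expressed in yeast, captured on glutathione beads, barcoded with DNA and pooled with that sample. Pools met 200 nmole of a 16-mer random double-stranded DNA library in Tris/NaCl/DTT/glycerol buffer for 30 min at room temperature before washing, 0.1% formaldehyde crosslinking, proximity ligation (BsaI/T4 ligase, 1 h, 37 °C), PCR and Illumina NextSeq500 sequencing.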

ETV5 = ETV5 (Homo sapiens, UniProt P41161 1-510); conditions: protein: recombinant; tags: N-terminal GST; dsDNA, one strand shown
Summary of the method: as §1

HSF1 = HSF1 (Homo sapiens, UniProt Q00613 1-529); conditions: protein: recombinant; tags: N-terminal GST; chain copies: 3; dsDNA, one strand shown
Summary of the method: as §1

SPIC = target: T2, SPIC (Homo sapiens, UniProt Q8N5J4 1-248); conditions: protein: recombinant; tags: N-terminal GST; dsDNA, one strand shown
T2 sequence: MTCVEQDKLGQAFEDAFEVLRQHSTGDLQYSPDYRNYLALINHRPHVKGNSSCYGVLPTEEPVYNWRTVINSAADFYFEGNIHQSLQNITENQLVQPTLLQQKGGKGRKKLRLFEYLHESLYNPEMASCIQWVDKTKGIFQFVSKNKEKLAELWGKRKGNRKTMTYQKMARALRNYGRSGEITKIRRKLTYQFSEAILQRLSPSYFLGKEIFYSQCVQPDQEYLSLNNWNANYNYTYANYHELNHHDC
Summary of the method: as §1

ELF4 = ELF4 (Homo sapiens, UniProt Q99607 1-663); conditions: protein: recombinant; tags: N-terminal GST; dsDNA, one strand shown
Summary of the method: as §1

ELK4 = target: T3, ELK4 (Homo sapiens, UniProt P28324-2 1-405); conditions: protein: recombinant; tags: N-terminal GST; dsDNA, one strand shown
T3 sequence: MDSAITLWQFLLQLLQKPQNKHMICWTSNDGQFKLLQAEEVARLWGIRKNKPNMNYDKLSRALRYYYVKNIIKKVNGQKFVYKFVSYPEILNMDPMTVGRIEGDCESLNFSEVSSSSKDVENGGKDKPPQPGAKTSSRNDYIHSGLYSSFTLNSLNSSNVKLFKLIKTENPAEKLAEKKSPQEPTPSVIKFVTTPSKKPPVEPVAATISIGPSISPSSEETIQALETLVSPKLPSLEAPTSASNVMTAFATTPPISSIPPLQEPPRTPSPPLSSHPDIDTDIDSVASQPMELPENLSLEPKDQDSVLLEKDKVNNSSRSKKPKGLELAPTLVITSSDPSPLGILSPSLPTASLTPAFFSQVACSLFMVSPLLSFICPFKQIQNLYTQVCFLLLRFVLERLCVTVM
Summary of the method: as §1

ETV2 = target: T4, ETV2 (Homo sapiens, UniProt O00321 1-342); conditions: protein: recombinant; tags: N-terminal GST; dsDNA, one strand shown
T4 sequence: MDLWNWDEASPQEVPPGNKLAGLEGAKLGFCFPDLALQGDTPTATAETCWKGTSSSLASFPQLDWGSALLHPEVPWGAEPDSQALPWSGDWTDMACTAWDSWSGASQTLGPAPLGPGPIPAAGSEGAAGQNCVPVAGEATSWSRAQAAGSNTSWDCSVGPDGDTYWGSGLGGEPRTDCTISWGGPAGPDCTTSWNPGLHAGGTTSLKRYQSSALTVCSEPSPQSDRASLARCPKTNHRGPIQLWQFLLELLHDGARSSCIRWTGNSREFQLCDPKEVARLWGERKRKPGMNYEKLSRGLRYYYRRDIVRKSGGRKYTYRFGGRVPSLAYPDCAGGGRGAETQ
Summary of the method: as §1

ELF3 = target: T5, ELF3 (Homo sapiens, UniProt P78545 1-371); conditions: protein: recombinant; tags: N-terminal GST; dsDNA, one strand shown
T5 sequence: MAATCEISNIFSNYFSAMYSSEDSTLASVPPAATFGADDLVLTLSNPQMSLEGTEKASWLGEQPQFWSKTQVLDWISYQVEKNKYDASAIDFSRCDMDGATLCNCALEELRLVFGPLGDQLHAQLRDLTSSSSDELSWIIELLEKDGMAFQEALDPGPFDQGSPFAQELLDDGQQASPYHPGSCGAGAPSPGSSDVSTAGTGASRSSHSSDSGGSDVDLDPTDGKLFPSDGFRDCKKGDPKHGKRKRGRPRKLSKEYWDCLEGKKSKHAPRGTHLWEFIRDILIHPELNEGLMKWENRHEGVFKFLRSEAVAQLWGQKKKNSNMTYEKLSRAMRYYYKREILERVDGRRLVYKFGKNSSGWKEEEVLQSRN
Summary of the method: as §1

CRX = CRX (Homo sapiens, UniProt O43186 1-299); conditions: protein: recombinant; tags: N-terminal GST; dsDNA, one strand shown
Summary of the method: as §1

ETV1 = ETV1 (Homo sapiens, UniProt P50549 1-477); conditions: protein: recombinant; tags: N-terminal GST; dsDNA, one strand shown
Summary of the method: as §1

ERF = target: T6, ERF (Homo sapiens, UniProt P50548 1-548); conditions: protein: recombinant; tags: N-terminal GST; dsDNA, one strand shown
T6 sequence: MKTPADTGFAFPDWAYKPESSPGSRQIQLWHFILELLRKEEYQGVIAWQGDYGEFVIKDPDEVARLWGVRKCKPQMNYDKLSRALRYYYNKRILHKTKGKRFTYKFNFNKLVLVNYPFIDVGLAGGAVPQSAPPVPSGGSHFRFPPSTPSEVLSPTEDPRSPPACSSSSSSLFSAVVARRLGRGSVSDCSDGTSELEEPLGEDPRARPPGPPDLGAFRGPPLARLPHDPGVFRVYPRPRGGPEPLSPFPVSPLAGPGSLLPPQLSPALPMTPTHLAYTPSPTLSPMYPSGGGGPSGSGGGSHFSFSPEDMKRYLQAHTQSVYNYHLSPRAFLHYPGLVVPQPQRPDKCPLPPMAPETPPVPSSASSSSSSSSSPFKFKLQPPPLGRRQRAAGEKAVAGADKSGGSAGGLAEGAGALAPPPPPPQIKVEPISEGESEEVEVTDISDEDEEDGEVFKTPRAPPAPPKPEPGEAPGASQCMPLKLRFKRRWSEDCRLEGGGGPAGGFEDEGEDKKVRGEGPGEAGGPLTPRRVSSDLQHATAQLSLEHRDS
Summary of the method: as §1

ETV3L = target: T7, ETV3L (Homo sapiens, UniProt Q6ZN32 1-361); conditions: protein: recombinant; tags: N-terminal GST; dsDNA, one strand shown
T7 sequence: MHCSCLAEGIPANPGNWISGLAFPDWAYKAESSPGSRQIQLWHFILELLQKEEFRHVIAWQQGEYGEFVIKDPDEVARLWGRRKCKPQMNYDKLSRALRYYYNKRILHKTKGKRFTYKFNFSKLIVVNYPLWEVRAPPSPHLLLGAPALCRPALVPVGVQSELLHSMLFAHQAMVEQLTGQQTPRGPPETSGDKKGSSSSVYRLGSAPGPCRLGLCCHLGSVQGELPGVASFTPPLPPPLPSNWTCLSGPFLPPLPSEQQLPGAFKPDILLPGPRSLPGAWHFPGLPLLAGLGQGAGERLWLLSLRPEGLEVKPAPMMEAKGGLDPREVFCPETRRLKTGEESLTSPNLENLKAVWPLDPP
Summary of the method: as §1

ETS2 = target: T8, ETS2 (Homo sapiens, UniProt P15036 1-469); conditions: protein: recombinant; tags: N-terminal GST; dsDNA, one strand shown
T8 sequence: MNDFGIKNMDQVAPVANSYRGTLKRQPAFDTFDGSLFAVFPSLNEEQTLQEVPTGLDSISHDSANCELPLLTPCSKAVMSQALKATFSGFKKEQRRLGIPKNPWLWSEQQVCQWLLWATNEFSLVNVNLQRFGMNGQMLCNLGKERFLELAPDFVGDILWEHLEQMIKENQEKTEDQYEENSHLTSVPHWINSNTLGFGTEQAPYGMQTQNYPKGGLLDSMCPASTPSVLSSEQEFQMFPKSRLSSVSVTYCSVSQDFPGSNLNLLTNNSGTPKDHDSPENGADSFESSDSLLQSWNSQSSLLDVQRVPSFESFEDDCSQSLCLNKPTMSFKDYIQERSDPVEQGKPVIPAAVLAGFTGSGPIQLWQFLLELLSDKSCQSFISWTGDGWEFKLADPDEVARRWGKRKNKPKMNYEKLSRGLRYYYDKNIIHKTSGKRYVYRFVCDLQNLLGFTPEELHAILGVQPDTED
Summary of the method: as §1

SPDEF = target: T9, SPDEF (Homo sapiens, UniProt O95238 1-335); conditions: protein: recombinant; tags: N-terminal GST; dsDNA, one strand shown
T9 sequence: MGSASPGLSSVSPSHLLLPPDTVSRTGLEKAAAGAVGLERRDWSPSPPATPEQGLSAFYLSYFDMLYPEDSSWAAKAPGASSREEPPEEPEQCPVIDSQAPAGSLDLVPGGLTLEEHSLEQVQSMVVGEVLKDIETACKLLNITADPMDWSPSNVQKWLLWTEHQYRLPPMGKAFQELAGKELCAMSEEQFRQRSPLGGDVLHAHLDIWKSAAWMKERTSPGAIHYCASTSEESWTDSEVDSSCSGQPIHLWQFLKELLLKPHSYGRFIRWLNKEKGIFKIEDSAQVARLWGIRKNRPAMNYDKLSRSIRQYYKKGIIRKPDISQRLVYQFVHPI
Summary of the method: as §1

ETV7 = target: T10, ETV7 (Homo sapiens, UniProt Q9Y603 1-341); conditions: protein: recombinant; tags: N-terminal GST; dsDNA, one strand shown
T10 sequence: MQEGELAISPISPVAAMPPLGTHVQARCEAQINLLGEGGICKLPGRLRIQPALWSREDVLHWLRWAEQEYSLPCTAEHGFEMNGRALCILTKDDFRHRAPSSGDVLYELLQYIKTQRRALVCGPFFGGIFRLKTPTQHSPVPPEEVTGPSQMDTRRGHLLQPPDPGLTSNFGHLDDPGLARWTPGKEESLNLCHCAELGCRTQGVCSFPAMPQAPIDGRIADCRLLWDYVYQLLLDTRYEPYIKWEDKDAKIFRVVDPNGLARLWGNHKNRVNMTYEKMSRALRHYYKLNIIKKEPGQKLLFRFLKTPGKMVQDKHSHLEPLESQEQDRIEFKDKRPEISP
Summary of the method: as §1

ELF5 = target: T11, ELF5 (Homo sapiens, UniProt Q9UKW6-2 1-255); conditions: protein: recombinant; tags: N-terminal GST; dsDNA, one strand shown
T11 sequence: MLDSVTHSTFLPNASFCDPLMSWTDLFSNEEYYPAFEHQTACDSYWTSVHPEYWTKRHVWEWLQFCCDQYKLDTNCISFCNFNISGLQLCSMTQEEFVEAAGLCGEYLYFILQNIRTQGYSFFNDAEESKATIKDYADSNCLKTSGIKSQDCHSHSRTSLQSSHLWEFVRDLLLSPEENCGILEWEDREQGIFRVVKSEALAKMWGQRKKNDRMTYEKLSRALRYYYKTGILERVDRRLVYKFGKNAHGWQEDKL
Summary of the method: as §1

ETV3 = target: T12, ETV3 (Homo sapiens, UniProt P41162-2 1-143); conditions: protein: recombinant; tags: N-terminal GST; dsDNA, one strand shown
T12 sequence: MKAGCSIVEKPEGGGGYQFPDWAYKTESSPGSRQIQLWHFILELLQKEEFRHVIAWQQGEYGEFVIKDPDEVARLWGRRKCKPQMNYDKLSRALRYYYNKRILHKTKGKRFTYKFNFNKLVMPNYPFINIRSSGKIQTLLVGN
Summary of the method: as §1

ETV6 = ETV6 (Homo sapiens, UniProt P41212 1-452); conditions: protein: recombinant; tags: N-terminal GST; dsDNA, one strand shown
Summary of the method: as §1

ELF4, sequence (Q99607 whole entry): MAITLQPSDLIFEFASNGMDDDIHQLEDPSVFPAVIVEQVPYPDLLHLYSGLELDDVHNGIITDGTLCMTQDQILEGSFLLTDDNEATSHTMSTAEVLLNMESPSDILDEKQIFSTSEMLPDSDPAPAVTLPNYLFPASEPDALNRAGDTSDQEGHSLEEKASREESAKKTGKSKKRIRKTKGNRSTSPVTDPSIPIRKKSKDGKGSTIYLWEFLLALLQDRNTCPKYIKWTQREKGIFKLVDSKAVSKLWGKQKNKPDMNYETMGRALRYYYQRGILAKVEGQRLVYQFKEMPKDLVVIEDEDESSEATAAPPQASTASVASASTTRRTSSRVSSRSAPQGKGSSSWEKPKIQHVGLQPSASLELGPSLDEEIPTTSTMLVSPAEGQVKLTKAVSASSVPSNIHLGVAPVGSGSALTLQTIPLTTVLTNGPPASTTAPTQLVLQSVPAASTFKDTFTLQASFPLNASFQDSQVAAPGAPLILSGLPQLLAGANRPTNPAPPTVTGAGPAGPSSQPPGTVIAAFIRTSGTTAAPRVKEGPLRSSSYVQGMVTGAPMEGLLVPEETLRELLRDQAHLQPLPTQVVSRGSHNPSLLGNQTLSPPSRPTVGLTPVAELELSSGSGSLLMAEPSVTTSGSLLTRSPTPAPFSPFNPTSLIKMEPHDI
HSF1, sequence (Q00613 whole entry): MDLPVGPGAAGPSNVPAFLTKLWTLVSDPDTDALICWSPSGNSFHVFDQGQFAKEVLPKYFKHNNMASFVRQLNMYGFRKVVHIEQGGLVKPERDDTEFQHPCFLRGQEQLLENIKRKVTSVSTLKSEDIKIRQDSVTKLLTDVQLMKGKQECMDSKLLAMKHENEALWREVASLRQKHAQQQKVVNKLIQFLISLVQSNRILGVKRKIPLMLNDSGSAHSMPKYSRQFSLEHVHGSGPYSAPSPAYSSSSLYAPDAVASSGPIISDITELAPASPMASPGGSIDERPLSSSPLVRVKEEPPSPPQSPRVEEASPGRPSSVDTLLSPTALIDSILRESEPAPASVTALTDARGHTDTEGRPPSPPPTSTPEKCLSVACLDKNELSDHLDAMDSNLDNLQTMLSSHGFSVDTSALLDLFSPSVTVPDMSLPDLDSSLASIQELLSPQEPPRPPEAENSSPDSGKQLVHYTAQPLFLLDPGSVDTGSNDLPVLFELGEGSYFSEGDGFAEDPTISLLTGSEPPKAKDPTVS
ETV5, sequence (P41161 whole entry): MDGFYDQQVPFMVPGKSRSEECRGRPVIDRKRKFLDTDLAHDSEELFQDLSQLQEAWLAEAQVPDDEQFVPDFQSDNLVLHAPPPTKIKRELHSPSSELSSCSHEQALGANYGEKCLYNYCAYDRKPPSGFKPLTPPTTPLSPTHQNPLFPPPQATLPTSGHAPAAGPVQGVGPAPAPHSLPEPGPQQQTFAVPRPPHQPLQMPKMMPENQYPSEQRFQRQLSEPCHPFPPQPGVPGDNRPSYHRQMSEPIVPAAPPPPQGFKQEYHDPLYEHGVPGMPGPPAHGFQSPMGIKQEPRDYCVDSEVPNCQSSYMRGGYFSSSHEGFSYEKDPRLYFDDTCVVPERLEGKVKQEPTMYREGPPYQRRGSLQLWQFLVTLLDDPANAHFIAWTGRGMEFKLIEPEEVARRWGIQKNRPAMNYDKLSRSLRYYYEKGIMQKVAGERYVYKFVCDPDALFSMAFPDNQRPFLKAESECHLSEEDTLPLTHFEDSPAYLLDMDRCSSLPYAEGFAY
CRX, sequence (O43186 whole entry): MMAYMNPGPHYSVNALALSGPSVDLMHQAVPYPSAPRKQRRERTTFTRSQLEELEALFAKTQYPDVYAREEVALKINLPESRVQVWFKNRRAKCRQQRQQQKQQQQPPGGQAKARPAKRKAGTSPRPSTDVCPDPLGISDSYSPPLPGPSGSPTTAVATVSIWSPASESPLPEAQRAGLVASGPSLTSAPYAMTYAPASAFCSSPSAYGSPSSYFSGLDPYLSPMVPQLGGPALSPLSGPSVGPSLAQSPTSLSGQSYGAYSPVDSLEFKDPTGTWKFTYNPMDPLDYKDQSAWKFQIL
ETV6, sequence (P41212 whole entry): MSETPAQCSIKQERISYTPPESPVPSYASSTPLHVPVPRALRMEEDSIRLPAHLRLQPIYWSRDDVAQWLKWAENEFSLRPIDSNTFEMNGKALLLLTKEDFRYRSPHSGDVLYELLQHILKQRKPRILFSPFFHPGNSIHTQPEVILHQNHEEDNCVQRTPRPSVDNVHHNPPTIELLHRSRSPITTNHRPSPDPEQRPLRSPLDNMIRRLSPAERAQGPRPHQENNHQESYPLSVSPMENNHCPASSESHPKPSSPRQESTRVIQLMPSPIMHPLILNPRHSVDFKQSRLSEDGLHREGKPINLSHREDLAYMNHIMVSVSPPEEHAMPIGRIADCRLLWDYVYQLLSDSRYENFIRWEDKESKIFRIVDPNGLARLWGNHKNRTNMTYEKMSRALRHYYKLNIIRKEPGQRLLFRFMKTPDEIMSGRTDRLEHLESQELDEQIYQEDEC
ETV1, sequence (P50549 whole entry): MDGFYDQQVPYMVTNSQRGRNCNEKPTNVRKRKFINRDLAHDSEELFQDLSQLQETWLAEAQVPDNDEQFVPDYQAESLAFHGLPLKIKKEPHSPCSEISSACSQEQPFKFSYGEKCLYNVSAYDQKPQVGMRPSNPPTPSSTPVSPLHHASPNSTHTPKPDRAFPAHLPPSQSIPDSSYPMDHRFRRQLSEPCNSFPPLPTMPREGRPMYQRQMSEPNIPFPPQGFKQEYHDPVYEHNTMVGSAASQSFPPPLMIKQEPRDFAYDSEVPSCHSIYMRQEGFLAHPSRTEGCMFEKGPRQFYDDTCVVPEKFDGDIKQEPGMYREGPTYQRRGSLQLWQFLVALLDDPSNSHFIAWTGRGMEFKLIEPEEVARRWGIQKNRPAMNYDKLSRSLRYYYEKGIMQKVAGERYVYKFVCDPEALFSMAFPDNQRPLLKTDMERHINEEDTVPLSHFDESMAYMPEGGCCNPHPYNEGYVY

Sequence: TGTATG
- binding signal (FEV): 1.21 fold enrichment (6-mer frequency, TF over GST control)
- binding signal (ETV5): 1.28 fold enrichment (6-mer frequency, TF over GST control)
- binding signal (HSF1): 1.06 fold enrichment (6-mer frequency, TF over GST control)
- binding signal (SPIC): 1.09 fold enrichment (6-mer frequency, TF over GST control)
- binding signal (ELF4): 1.22 fold enrichment (6-mer frequency, TF over GST control)
- binding signal (ELK4): 1.34 fold enrichment (6-mer frequency, TF over GST control)
- binding signal (ETV2): 1.18 fold enrichment (6-mer frequency, TF over GST control)
- binding signal (ELF3): 1.19 fold enrichment (6-mer frequency, TF over GST control)
- binding signal (CRX): 1.04 fold enrichment (6-mer frequency, TF over GST control)
- binding signal (ETV1): 1.27 fold enrichment (6-mer frequency, TF over GST control)
- binding signal (ERF): 1.31 fold enrichment (6-mer frequency, TF over GST control)
- binding signal (ETV3L): 1.23 fold enrichment (6-mer frequency, TF over GST control)
- binding signal (ETS2): 1.26 fold enrichment (6-mer frequency, TF over GST control)
- binding signal (SPDEF): 1.35 fold enrichment (6-mer frequency, TF over GST control)
- binding signal (ETV7): 1.19 fold enrichment (6-mer frequency, TF over GST control)
- binding signal (ELF5): 1.22 fold enrichment (6-mer frequency, TF over GST control)
- binding signal (ETV3): 1.29 fold enrichment (6-mer frequency, TF over GST control)
- binding signal (ETV6): 1.16 fold enrichment (6-mer frequency, TF over GST control)
